PubChem BioAssay (NCI)
The panel holds about 83,000 compounds, 20% with a hit somewhere; the sample as a whole holds those more often.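 Negative percent growth values reflect cell death: -40 means 40% of the cells present at the start died, and -100 means all died.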 Values without a mark were called inactive. The source made the active and inactive calls. How the source made its calls: active means growth percent below 10; inactive means the rest.

These molecules were tested on MDA-MB-468 breast (assay: NCI-60 one-dose screen, 48 h (100 = growth as untreated, 0 = no growth, -100 = all killed)). Conditions: 10 µM unless noted.

Row | SMILES | growth
1 | CCOC(=O)c1c(C)oc2ncnc(Nc3ccc(NC(=O)Nc4ccc(CC)cc4)cc3)c12 | 128%
2 | C=C1C(=O)O[C@H]2[C@H]1CC/C(COC(=O)CCC(=O)NCCOCCOCC(=O)Nc1ccc(OC)c(C(N)=O)c1O)=C\CC[C@@]1(C)O[C@@H]21 | -17.5% (active)
3 | CN1CCN(Cc2ccc(NC(=O)c3cccc(C#Cc4c(N)ncc5ccc(F)cc45)c3)cc2C(F)(F)F)CC1 | -61.7% (active)
4 | C#C[C@]1(O)CC[C@H]2[C@@H]3CC=C4c5nc(Nc6ncccn6)sc5CC[C@]4(C)[C@H]3CC[C@@]21C | 75.5%
5 | CC(C)CSc1nc(NN)c(C#N)c(-c2ccc(F)cc2)n1 | 85.2%
6 | Cc1nn(-c2ccccc2)c2ncc3c(c12)C(=O)N(Cc1ccccc1)C3=O | 77.8%
7 | CC(C)(C)CC(C)(C)Nc1c(-c2c(O)c3ccccc3oc2=O)nc2c(Cl)cc(C(F)(F)F)cn12 | 92.2%
8 | O=S(=O)(NCCNc1nccc(-c2c(-c3ccc(F)c(O)c3)nc3occn23)n1)c1ccc(Cl)cc1 | 95.6%
9 | CC(C)(C)CC(C)(C)c1ccc(OCCOCCSC(=N)N)cc1 | -47.3% (active)
10 | CC(C)CN1CC(C(=O)Nc2ccc3c(c2)-c2ccccc2C3)CC1=O (stereo not given) | 60.5% [50 µM]
11 | CCOC(=O)c1ccc2c(c1)c1c(C)c3ccncc3c(C)c1n2C | 5.19% (active)
12 | CCOC(=O)c1ccc(N(CCC(=O)O)C(C)=O)cc1 | 99.9%
13 | CC(C)(C)Nc1nc2c(OCCc3ccccc3)cccn2c1-c1ccc([N+](=O)[O-])cc1 | -19.5% (active)
14 | N#Cc1c(N)nc2c(nnn2-c2cccc(Br)c2)c1N | 92.9%
15 | CCOC(=O)c1n[nH]n2c1nc(=O)c1cnn(C)c12 | 113%
16 | CCS(=O)(=O)c1ncnc2nc[nH]c12 | 105%
17 | O=C1/C(=C/c2ccc(Br)cc2)COc2ccc(O)c(O)c21 | -51.8% (active)
18 | Nc1n[nH]c(=S)n1-c1ccc(Cl)cc1 | 97.5%
19 | C=C(C)[C@@H]1CC[C@]2(C(=O)O)CC[C@]3(C)[C@H](CC[C@@H]4[C@@]5(C)C[C@@H](Cc6cn(CCO[C@@H]7O[C@H](COC(C)=O)[C@H](OC(C)=O)[C@H](OC(C)=O)[C@H]7OC(C)=O)nn6)[C@H](O)C(C)(C)[C@@H]5CC[C@]43C)[C@@H]12 | 64.4%
20 | OCCCC1CCN(C(Cc2ccccc2)c2ccccc2)CC1 (stereo not given) | 95.2%

Row | SMILES | growth
21 | c1cncc(-c2cn3nc(-c4c[nH]c5ccccc45)sc3n2)c1 | -9.26% (active)
22 | NCCCNc1nc2ccccc2c2c(=O)c3cc(Cl)ccc3sc12 | -19.1% (active)
23 | Nc1cc(Br)cc2c1[nH]c(=O)c1ccccc12 | -8.15% (active)
24 | NC(CCC(=O)NC(CS)C(=O)NCC(=O)O)C(=O)O (stereo not given) | 102%
25 | CCOC(=O)/C(=C/CC/C(C)=C/CC/C(C)=C/CCc1ccoc1)CC(=O)N1CCCCC1 | 0.246% (active)
26 | CN(C)C(=S)N(C)C | 114%
27 | CC(C)[C@@H]1NC(=O)[C@]2(C)CSC(=N2)c2ccnc(c2)CNC(=O)C[C@@H](/C=C/CCS)OC1=O | 42.7%
28 | CCN(CC)C(=O)O/N=C(/C)c1ccccc1 | 96.5%
29 | N#CC1=C(N)Oc2cc(N)ccc2C1c1ccc(F)cc1 (stereo not given) | 45.1%
30 | COc1ccc(-c2cc(-c3ccc(OC)cc3)nc(NCCCNc3ccnc4cc(Cl)ccc34)n2)cc1 | 74.8%
31 | COc1ccc(OC)c2c1CCC1(C2)NC(=O)NC1=O (stereo not given) | 106%
32 | CNc1cccc2c1C(=O)c1cccc(N)c1C2=O | 46.1%
33 | CNC(=O)c1cc(Oc2cccc3nc(Nc4ccc(Cl)c(F)c4)ccc23)ccn1 | 51.3%
34 | CCN(CCCCCCN1CC(=O)N(CCCCCCN(CC)Cc2ccccc2OC)CC1=O)Cc1ccccc1OC | 84%
35 | CCCC(=O)c1cccs1 | 96.9%
36 | c1cc(-c2ccc3c(c2)OCO3)n2nccc2n1 | 95%
37 | CCOC(=O)C1=C(Nc2ccc(OC)cc2)C(N)=NC1=N | 31.9%
38 | CC(=O)c1cc(C(=O)c2ccc3c(c2)Sc2ccccc2N3)n2ccccc12 | 3.96% (active)
39 | CC[C@]12C=CCN3CC[C@@]4(c5ccc(OC)cc5N(C)[C@H]4[C@@](O)(C(=O)OC)[C@@H]1OC(=O)CCN1CCc4ccccc4C1)[C@@H]32 | 69.7%
40 | Brc1c[n+](Cc2ccc3ccccc3c2)cn1Cc1ccc2ccccc2c1 | -29.1% (active)
